Drawing on PubChem BioAssay (NCI), this text covers growth for 37 compounds.

SMILES strings stand for the structures. Compounds without any hit were thinned out: in the full panel of roughly 83,000, 20% have a hit.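 For each line, cells grew in 96-well plates with the test compound present at a single concentration for 48 hours.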 Active and inactive are the calls of the source. Rule for the calls: active = growth percent below 10; inactive = the rest.

The subject of one test is MCF7 breast. In words: NCI-60 one-dose screen, 48 h (100 = growth as untreated, 0 = no growth, -100 = all killed). Conditions: 10 µM.
As for `CN1CCN(Cc2ccc(C(=O)Nc3cccc(Nc4ccc5cc(O)ccc5n4)c3)cc2C(F)(F)F)CC1`, the growth was -78.4% (active).
In the case of `Brc1ccc(/C=N/Nc2ncnc3sc4c(c23)CCN(Cc2ccccc2)C4)cc1`, the growth was 42.8% (inactive).
Still for that read-out and setting: the same measure for `COc1ccc(C(C)=C(c2ccc(OCCCN(C)C)cc2)c2ccc(OCCCN(C)C)cc2)cc1`: -69.5% (active); for `C=C(C)[C@@H]1CC[C@]2(C(=O)OC)CC[C@]3(C)[C@H](CC[C@@H]4[C@@]5(C)CC[C@H](N)C(C)(C)[C@@H]5CC[C@]43C)[C@@H]12`: -85.4% (active).
Still for that read-out and setting: for `CS(=O)(=O)Nc1ccc(-c2ccc3c(c2)ncn3-c2ccc(NC(=O)Nc3ccc(Br)cc3)cc2)cc1` the value was -35.1% (active); for `CCCS(=O)(=O)c1oc(-c2ccc(F)cc2)nc1S(=O)(=O)c1ccc(F)cc1`, -65.7% (active); for `CC(C)CCSc1nc(NC2CC2)c(C#N)c(-c2ccc(C(C)C)cc2)n1`, 97.9% (inactive).
Same read-out and setting: the same measure for `Cc1ccc(-c2nc3ccc(C(=O)N=Nc4c(O)[nH]c5ccc([N+](=O)[O-])cc45)cc3[nH]2)cc1`: 65.9% (inactive).

The next test has as its system HCT-116 colon. Described as above. As to conditions: 10 µM.
Turning to `CN1CCN(c2ccc(Nc3nc(N4CCN(S(=O)(=O)c5ccc(F)cc5)CC4)c4sccc4n3)cc2)CC1`, the growth was -51.1% (active).
As to `CCCCCc1ccc(S(=O)(=O)Nc2cc(-c3csc(N(C)C(C)=O)n3)ccc2N2CCN(C)CC2)cc1`, the growth is -84.7% (active).
The same measure, in the same setting: for `CN1CCN(c2ccc(Nc3nc(NCCCNC(=O)C4CCCCC4)c4sccc4n3)cc2)CC1` the value was 30.8% (inactive); for `N[C@@H](CSSC[C@H](N)C(=O)Nc1ccc(OCC2CCCC2)cc1)C(=O)Nc1ccc(OCC2CCCC2)cc1`, -35.9% (active); for `COc1ccc2nc(Cl)c(-c3cc(-c4ccccc4)nc(=O)[nH]3)cc2c1`, 9.44% (active).
Turning to `O=C(Nc1ccc(OCc2ccccc2)cc1)Nc1ccc(Cl)c(C(F)(F)F)c1`, the growth was 2.43% (active).
Still for that read-out and setting: for `COc1ccc2[nH]c(O)c(N=NC(=O)COc3ccc(NC(=O)Nc4ccc(Cl)cc4)cc3)c2c1` the value was -33.8% (active); for `Cc1cc2c(c(O)c1Br)-c1ncoc1C(=O)[C@]1(C)CC[C@H](C(C)C)[C@H]21`, 31.1% (inactive).
Still for that read-out and setting: the same measure for `CCN1CCN(c2ccc(NC(=O)Nc3ccc4c(c3F)CCN4c3ccnc(C(=O)NC)c3)cc2C(F)(F)F)CC1`: -96.5% (active); for `O=C1Nc2ccc(F)cc2/C1=C/c1cccc(OCc2ccccc2)c1`: 10.1% (inactive).
On the same count and under the same terms, for `Cc1ccc(NC(=O)c2ccc(-n3c(=O)[nH]c4ccccc4c3=O)cc2)cc1` the value was 92.4% (inactive); for `O=C(Nc1ccncc1)c1ccc(-n2c(=O)[nH]c3ccccc3c2=O)cc1`, 99.1% (inactive); for `Cc1ccc(-c2cc(-c3cc4ccccc4nc3Cl)[nH]c(=S)n2)cc1`, 64.5% (inactive).
Consider `O=C(c1ccc(Cl)cc1)C1[C@H](c2ccc(Br)cc2)[C@@H](c2ccccc2)NC12C(=O)Nc1ccc(Cl)cc12` (stereo not given in full), for which the growth was 5.1% (active).
Same read-out and setting: for `O=C(O)CCCCCCCCCCN1C(=O)/C(=C/c2cnc(-c3ccc(Cl)cc3)s2)SC1=S` the value was 4.89% (active); for `CN1CCN(c2ccc(Nc3nc(N4CCN(S(=O)(=O)c5ccc(Cl)cc5)CC4)c4sccc4n3)cc2)CC1`, -49.9% (active); for `CN1CCN(c2ccc(C(=O)/C=C/c3cc(Br)ccc3F)cc2)CC1`, 1.2% (active).
The same measure, in the same setting: the same measure for `O=c1nc(-c2ccccc2)cc(-c2cc3ccccc3nc2Cl)[nH]1`: -91.6% (active); for `CC1=C2C(=C[C@@](C)(CO)[C@@H]2O)/C(=N\N)[C@](C)(O)C12CC2`: 19.1% (inactive).
The same measure, in the same setting: the same measure for `O=C(c1ccc(O)cc1)C1[C@H](c2ccc(Br)cc2)[C@@H](c2ccccc2)NC12C(=O)Nc1ccc(Br)cc12` (stereo not given in full): 8.14% (active); for `COc1ccc(C=CC(=O)c2ccc(-n3c(C)nc4c(cnn4-c4ccccc4)c3=O)cc2)cc1`: 9.71% (active).
Consider `O=C(c1ccc(O)cc1)C1[C@H](c2ccccc2Br)[C@@H](c2ccccc2)NC12C(=O)Nc1ccc(Cl)cc12` (stereo not given in full), for which the growth is 18.4% (inactive).
The same measure, in the same setting: the same measure for `O=C(c1ccccc1)n1ccc(-c2cc3cc(Br)ccc3oc2=O)n1`: 16% (inactive); for `C#Cc1ccc(S(=O)(=O)Nc2cccc(-c3csc(NC(C)=O)n3)c2)cc1`: 77.9% (inactive); for `O=C(N/N=C/c1ccc(-c2cccc([N+](=O)[O-])c2)o1)c1[nH]c2ccc(Br)cc2c1-c1ccccc1`: -53.2% (active).
On the same count and under the same terms, for `O=C(Nc1nc2ccc([N+](=O)[O-])cc2s1)Nc1cc(Cl)ccc1I` the value was -78.8% (active).
Consider `C=C(c1ccc(OC)c(N)c1)c1cc(C)nc2ccccc12`, for which the growth is 8.49% (active).
In the case of `CNC(=O)c1cccc(N2CCc3c2ccc(NC(=O)Nc2ccc(N4CCN(C)CC4)c(C(F)(F)F)c2)c3F)c1`, the growth was -95.3% (active).
In the case of `COc1ccc([C@H]2C(C(=O)c3ccc(Cl)cc3)C3(N[C@@H]2c2ccccc2)C(=O)Nc2ccc(Br)cc23)cc1` (stereo not given in full), the growth was 1.73% (active).
The same measure, in the same setting: for `CN1CCN(Cc2ccc(C(=O)Nc3cccc(Nc4ccc5cc(O)ccc5n4)c3)cc2C(F)(F)F)CC1` the value was 1.51% (active); for `Brc1ccc(/C=N/Nc2ncnc3sc4c(c23)CCN(Cc2ccccc2)C4)cc1`, 33.3% (inactive).
On the same count and under the same terms, the same measure for `COc1ccc(C(C)=C(c2ccc(OCCCN(C)C)cc2)c2ccc(OCCCN(C)C)cc2)cc1`: -72.1% (active); for `C=C(C)[C@@H]1CC[C@]2(C(=O)OC)CC[C@]3(C)[C@H](CC[C@@H]4[C@@]5(C)CC[C@H](N)C(C)(C)[C@@H]5CC[C@]43C)[C@@H]12`: -98.3% (active); for `CS(=O)(=O)Nc1ccc(-c2ccc3c(c2)ncn3-c2ccc(NC(=O)Nc3ccc(Br)cc3)cc2)cc1`: 2.46% (active).
`CCCS(=O)(=O)c1oc(-c2ccc(F)cc2)nc1S(=O)(=O)c1ccc(F)cc1`: the growth was 3.42% (active).
Same read-out and setting: the same measure for `CC(C)CCSc1nc(NC2CC2)c(C#N)c(-c2ccc(C(C)C)cc2)n1`: 108% (inactive); for `Cc1ccc(-c2nc3ccc(C(=O)N=Nc4c(O)[nH]c5ccc([N+](=O)[O-])cc45)cc3[nH]2)cc1`: 12.7% (inactive).
